# According to PubChem BioAssay:
# Records with an inconclusive call do not appear. The source made the active and inactive calls.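 The calls were made as follows, unless noted: active = aptamer binding inhibition above 30%, about 3 SD of noise from non-fluorescent compounds; inactive = inhibition at or below 30%.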
# Columns and labels:
# [1] = rapamycin-like changes in RPL19A-GFP expression – cell-based, S. cerevisiae, multiplex flow cytometry, primary screen (AID 1862; in the data active = percent of DMSO control GFP below about 86%;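 also: lower values mimic rapamycin by blocking the RPL19A rise seen in DMSO cells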); settings: S. cerevisiae RPL19A-GFP strain, flow cytometry fluorescence, 3 h; at 10 µM; stronger effect = lower value
# [2] = TOR pathway GLN3 branch reporter MEP2-GFP changes – S. cerevisiae, multiplex flow cytometry, primary screen (AID 1867;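 active = GFP response, as percent of the DMSO control, above the screen-wide mean plus 3 SD, about 139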;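 also: median GFP channel fluorescence of barcode-gated MEP2-GFP cells measured by flow cytometry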); settings: S. cerevisiae MEP2-GFP strain, 3 h, at 10 µM, stronger effect = higher value, 100% means same as DMSO wells
# [3] = TOR pathway RTG branch CIT2 reporter changes – S. cerevisiae, GFP fusion, multiplex flow cytometry, primary screen (AID 1870;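 active = percent response above a set limit, the screen-wide mean plus 3 SD, cut at about 130% in these data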;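 also: barcoded CIT2-GFP strain pooled with four other GFP strains with rapamycin as positive control; median GFP fluorescence per well over plate mean of DMSO wells so 100% = DMSO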); settings: S. cerevisiae CIT2-GFP expression, 3 h, at 10 µM, stronger effect = higher value
# [4] = TOR pathway LAP4-GFP level changes – S. cerevisiae, multiplex flow cytometry, primary screen (AID 1873;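 active = GFP signal, as percent of the solvent control, above the screen mean plus 3 SD, about 149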); settings: S. cerevisiae LAP4-GFP expression, 3 h, at 10 µM, stronger effect = higher value
# [5] = yeast AGP1-GFP level changes, GLN3 branch – cell-based, multiplex flow cytometry, S. cerevisiae, primary screen (AID 1887;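 active = GFP signal above the screen-wide mean plus 3 SD, that is over about 124.5% of the solvent control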;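 also: AGP1-GFP fusion strain of S. cerevisiae within a five-strain barcoded multiplex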); settings: 3 h, at 10 µM, stronger effect = higher value
# [6] = reduced mouse 2C T cell binding to pMHC/ICAM-1 vesicles – MLPCN validation set, flow cytometry, LFA-1/ICAM-1 modulator project, pilot screen (AID 2523;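 active = response below a set limit, under 55% cells CD8-positive and vesicle-bound, and CD8 cells' 90th-percentile brightness under 279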;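 as to vesicle binding response: mean PE anti-B7-1 fluorescence of CD8+ cells relative to row control; 100% = QL9-loaded vesicles with DMSO vehicle in the same plate row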); settings: 2C mouse CD8+ T cells, at 7 µM, stronger effect = lower value; double positive events: measured here: CD8+/vesicle+ event percentage
# [7] = biological target: Integrin beta-1 (Homo sapiens) + Integrin alpha-4 (Homo sapiens) (UniProt P13612+P05556); assay: alpha4beta1 integrin LIBS antibody binding reduction – U937 cells, HUTS-21 mAb, flow cytometry, validation set, VLA-4 allosteric modulator project, pilot screen (AID 2674;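 active = inhibition above 50%, about 3 SD of the validation set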;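 also: antibody binding induced by the VLA-4 ligand LDV present at three times its Kd; 0% = LDV ligand with antibody and no compound and 100% = antibody without LDV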); settings: HUTS-21 LIBS mAb binding, at 6.7 µM, stronger effect = higher value, binding induced by LDV ligand
# Sequence of Integrin beta-1 (Homo sapiens) + Integrin alpha-4 (Homo sapiens) (P05556 whole entry, looked up): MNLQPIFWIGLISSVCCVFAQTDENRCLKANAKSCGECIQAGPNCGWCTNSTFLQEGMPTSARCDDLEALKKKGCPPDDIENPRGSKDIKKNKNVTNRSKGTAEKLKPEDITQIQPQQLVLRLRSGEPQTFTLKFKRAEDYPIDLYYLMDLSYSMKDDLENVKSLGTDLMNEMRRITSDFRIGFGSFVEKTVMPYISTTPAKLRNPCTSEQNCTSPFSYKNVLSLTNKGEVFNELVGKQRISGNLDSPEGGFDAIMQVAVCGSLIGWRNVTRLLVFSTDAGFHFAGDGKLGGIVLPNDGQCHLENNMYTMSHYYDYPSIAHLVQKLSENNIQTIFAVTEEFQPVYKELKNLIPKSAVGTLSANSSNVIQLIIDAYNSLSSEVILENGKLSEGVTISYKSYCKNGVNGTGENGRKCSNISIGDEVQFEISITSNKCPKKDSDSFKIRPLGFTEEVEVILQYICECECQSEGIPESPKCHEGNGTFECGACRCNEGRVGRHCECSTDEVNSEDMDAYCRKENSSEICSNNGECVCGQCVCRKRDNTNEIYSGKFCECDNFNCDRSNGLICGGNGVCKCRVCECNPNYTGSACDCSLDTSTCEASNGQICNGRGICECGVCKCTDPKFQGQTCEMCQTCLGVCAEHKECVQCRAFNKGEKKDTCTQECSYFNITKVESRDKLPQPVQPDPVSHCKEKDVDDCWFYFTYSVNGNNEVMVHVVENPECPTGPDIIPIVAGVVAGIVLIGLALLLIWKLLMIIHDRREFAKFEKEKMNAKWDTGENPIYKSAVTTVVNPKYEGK
# Sequence of Integrin beta-1 (Homo sapiens) + Integrin alpha-4 (Homo sapiens) (P13612 whole entry, looked up): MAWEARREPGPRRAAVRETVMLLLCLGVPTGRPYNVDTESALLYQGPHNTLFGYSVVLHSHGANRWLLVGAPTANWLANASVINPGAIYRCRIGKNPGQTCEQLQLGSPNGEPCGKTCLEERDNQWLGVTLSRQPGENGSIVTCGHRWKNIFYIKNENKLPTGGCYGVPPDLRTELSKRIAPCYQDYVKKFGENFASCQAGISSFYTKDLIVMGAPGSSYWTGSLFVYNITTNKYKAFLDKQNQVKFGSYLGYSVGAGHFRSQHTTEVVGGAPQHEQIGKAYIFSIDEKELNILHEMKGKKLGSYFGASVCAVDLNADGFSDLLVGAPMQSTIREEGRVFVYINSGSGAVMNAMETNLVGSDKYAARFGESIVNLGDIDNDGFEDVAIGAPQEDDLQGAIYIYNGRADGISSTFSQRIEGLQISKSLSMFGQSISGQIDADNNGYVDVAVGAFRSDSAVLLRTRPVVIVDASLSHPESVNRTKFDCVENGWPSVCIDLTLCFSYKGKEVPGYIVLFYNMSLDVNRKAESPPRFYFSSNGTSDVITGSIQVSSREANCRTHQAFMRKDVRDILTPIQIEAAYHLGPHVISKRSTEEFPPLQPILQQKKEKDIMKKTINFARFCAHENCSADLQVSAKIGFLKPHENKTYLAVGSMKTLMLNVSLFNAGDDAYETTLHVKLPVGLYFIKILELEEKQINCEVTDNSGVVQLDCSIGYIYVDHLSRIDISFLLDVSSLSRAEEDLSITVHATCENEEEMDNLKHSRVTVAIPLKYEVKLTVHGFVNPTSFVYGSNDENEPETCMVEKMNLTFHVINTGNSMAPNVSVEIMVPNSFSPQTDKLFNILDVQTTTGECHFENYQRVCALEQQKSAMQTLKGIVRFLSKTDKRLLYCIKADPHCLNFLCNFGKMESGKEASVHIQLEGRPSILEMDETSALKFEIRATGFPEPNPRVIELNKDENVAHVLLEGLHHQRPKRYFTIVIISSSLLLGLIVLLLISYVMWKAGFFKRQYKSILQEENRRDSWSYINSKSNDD
# [8] = calorie-restriction mimetic ROS inhibitors, yeast – validation compound set, pilot screen (AID 2706;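 active = superoxide response below 65% of plate, a cut near 3 SD across the whole screen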;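 also: yeast exposed to compound for one week at 30 degrees C before staining; 100% = mean of all compound wells on the same plate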); settings: S. cerevisiae aging, superoxide DHE fluorescence; at 10 µM; stronger effect = lower value
# [9] = biological target: Beta-adrenergic receptor kinase 1 (Homo sapiens) (UniProt P25098); assay: GRK2 binders displacing RNA aptamer, biochemical, validation, human GRK2, bead flow cytometry (AID 488806); settings: bead-bound GRK2, FAM-aptamer displacement, at 10 µM, stronger effect = higher value
# Sequence of Beta-adrenergic receptor kinase 1 (Homo sapiens) (P25098 whole entry, looked up): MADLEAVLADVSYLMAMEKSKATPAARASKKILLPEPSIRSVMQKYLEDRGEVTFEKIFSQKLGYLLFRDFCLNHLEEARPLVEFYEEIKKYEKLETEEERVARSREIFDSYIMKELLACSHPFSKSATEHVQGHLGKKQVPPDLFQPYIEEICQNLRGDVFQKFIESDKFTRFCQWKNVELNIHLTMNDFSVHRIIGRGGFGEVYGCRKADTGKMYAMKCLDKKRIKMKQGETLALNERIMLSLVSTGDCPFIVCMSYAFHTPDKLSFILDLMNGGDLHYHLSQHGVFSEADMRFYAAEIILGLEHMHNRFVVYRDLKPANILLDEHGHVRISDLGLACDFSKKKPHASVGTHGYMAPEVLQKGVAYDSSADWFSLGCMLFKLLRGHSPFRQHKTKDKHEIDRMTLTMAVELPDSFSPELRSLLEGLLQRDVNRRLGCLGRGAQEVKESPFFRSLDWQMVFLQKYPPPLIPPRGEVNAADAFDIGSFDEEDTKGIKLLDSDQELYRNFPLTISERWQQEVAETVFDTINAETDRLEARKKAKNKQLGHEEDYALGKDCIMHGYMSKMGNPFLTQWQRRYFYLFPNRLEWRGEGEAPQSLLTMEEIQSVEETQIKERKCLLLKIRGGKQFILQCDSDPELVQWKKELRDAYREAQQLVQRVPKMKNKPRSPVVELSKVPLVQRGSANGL
# [10] = biological target: Beta-2 adrenergic receptor (Homo sapiens) (UniProt P07550); assay: agonist-induced loss of surface beta2AR – cell-based, FAP fluorogen, flow cytometry, validation set, pilot screen (AID 504459;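 active = percent response above 42, roughly 3 SD of non-fluorescent test compounds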;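 also: agonist-driven loss of surface beta2AR via internalization measured by FAP dye flow cytometry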); settings: Am2.2-beta2AR cells, at 10 µM, stronger effect = higher value
# Sequence of Beta-2 adrenergic receptor (Homo sapiens) (P07550 whole entry, looked up): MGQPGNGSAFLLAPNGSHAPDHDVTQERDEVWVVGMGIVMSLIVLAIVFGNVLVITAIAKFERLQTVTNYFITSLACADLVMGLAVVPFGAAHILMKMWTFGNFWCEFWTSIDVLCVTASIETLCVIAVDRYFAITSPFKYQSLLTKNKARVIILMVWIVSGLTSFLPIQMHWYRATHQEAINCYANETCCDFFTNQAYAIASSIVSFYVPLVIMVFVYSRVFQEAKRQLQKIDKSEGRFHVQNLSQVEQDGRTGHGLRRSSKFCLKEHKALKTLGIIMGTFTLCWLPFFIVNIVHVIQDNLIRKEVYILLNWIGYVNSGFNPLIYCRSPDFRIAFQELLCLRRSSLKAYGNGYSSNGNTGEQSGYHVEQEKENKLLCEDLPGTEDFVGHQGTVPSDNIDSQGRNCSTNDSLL
# [11] = biological target: AP-2 complex subunit beta (Homo sapiens) (UniProt P63010); assay: beta-arrestin/AP2 interaction blockers – biochemical, validation set, GST-AP2 beads, flow cytometry, pilot screen (AID 504541;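 active = inhibition above 54%, about 3 SD of non-fluorescent compounds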;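 also: AP2 carries R879A mutation and is captured from E. coli lysate; bead-bound FITC arrestin peptide fluorescence measuring arrestin peptide binding to AP2; 0% = DMSO wells and 100% = excess unlabeled arrestin peptide control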); settings: FITC arrestin peptide, at 10 µM, stronger effect = higher value, AP2 beta2 appendage fragment, R879A mutant
# Sequence of AP-2 complex subunit beta (Homo sapiens) (P63010 whole entry, looked up, the tested form may be a part, one chain of several): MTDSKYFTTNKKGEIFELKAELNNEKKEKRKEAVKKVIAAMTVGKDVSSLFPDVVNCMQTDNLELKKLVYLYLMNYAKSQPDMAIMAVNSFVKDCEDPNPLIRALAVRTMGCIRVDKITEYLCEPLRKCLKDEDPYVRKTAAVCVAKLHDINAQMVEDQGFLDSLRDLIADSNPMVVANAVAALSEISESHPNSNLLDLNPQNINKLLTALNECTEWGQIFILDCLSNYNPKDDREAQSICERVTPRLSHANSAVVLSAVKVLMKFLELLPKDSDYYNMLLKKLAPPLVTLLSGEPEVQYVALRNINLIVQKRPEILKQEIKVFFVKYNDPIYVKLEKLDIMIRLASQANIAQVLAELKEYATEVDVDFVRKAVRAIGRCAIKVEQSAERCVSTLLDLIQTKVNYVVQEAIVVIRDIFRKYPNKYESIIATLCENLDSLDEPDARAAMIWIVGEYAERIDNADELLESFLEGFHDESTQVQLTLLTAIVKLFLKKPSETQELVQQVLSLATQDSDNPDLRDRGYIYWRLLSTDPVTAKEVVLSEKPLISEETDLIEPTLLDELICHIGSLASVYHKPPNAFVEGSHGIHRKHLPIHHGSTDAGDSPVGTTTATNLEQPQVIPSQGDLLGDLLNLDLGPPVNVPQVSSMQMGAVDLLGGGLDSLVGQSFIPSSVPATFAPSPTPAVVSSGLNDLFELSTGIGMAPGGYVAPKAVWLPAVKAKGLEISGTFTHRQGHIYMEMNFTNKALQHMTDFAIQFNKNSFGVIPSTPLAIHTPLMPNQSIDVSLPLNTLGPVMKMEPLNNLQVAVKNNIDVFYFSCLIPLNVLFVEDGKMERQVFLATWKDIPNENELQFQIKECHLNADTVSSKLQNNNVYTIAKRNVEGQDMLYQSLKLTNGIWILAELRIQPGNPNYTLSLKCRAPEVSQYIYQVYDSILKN
# [12] = cytosolic pH regulators acting via V-ATPase – S. cerevisiae, pHLuorin, HTS validation (AID 504600; in the data active = response above about 15%;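 also: plate controls were DMSO for no effect and reference compound for full effect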); settings: V-ATPase proton transport, at 10 µM, stronger effect = higher value
# [13] = tested on: anti-desmoglein-3 scFv antibody binding to human DSG3; assay: blockers of pathogenic pemphigus antibody–desmoglein-3 binding – biochemical, validation compound set, bead-based, flow cytometry, pilot screen (AID 588368;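 active = binding below the plate cutoff, the plate median minus 3 SD, with a reading above zero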;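 also: signal is the median channel fluorescence of bead-bound GFP antibody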); settings: Protein G beads, DSG3-Fc, scFv-GFP binding, at 10 µM, stronger effect = lower value
# [14] = Nile Red efflux blockade in pump-expressing yeast – validation compound set, multiplex, phenotypic, pilot screen (AID 588506;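 active = efflux inhibition above 0.42, the validation set average plus 4 SD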;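 also: Nile Red retained in cells so higher fluorescence means more efflux inhibition; 0 = negative control wells and 1 = enniatin B 25 µM full block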); settings: S. cerevisiae pump-expressing triplex, Nile Red efflux flow cytometry; at 10 µM; stronger effect = higher value; the pumps come from Candida albicans
# [15] = biological target: ATP-binding cassette sub-family B member 6 (Homo sapiens) (UniProt Q9NP58); assay: blockers of ABCB6-driven porphyrin uptake – K562-ABCB6 cells, flow cytometry, validation set, pilot screen (AID 588550;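 active = inhibition above the screen-wide mean plus 3 SD, about 51%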;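 also: 0% = DMSO wells and 100% = benzethonium chloride 70 µM positive control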); settings: K562-ABCB6 porphyrin accumulation, 1 h, at 10 µM, stronger effect = higher value
# Sequence of ATP-binding cassette sub-family B member 6 (Homo sapiens) (Q9NP58 whole entry, looked up): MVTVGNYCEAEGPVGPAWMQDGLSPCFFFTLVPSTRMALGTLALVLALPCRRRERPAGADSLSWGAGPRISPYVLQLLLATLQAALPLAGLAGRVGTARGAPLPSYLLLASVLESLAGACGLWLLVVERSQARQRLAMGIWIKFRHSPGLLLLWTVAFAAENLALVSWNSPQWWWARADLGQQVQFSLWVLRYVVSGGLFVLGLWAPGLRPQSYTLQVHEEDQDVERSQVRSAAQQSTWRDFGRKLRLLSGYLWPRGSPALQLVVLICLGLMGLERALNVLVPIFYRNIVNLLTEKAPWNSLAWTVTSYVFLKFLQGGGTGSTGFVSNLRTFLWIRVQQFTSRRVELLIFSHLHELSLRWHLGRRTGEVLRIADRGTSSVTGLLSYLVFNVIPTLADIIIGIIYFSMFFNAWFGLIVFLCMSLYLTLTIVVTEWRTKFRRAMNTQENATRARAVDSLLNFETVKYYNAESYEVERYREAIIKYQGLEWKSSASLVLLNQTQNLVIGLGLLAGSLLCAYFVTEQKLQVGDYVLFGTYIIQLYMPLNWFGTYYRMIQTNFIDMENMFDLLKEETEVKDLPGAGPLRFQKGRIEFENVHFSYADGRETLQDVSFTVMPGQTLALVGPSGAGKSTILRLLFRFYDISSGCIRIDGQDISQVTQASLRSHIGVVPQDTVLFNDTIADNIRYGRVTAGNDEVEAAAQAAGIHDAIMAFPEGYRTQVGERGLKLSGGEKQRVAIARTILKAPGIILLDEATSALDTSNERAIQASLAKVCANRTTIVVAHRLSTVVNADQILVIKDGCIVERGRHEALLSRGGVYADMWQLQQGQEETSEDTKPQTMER
# [16] = AML differentiation inducers, ER-HoxA9 marrow cells – cell-based, GFP/MAC1 double positive, flow cytometry, validation set, primary screen (AID 588685;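 active = differentiation response of at least 50%, scaled between solvent and reference control, from cells with both markers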;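 also: compound exposure lasts four days before antibody staining and flow analysis; 0% = DMSO wells and 100% = 5 µM fulvestrant positive control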); settings: stronger effect = higher value, normalized: vehicle 0, fulvestrant 100
Structure (SMILES),percent of DMSO control GFP [1],GFP response vs DMSO [2],percent response of DMSO control [3],GFP response vs DMSO [4],"GFP response, % of DMSO [5]",double positive events [6] [%],vesicle binding response [6],inhibition [7],superoxide response (% of plate) [8],aptamer binding inhibition [9],response [10],inhibition [11],response [12],binding (% of control) [13],efflux inhibition (fraction of control) [14],inhibition [15],differentiation response [16]
CC(=O)N1CCN(c2ccc(NC(=O)/C=C/c3ccccc3)cc2)CC1,103% (inactive),98.7% (inactive),105% (inactive),100% (inactive),108% (inactive),63.1,168% (inactive),2.93% (inactive),76% (inactive),-3% (inactive),3.43% (inactive),-6.59% (inactive),3.19% (inactive),107% (inactive),0.39 (inactive),-1% (inactive),-11.9% (inactive)
O=C(Nc1nc2ccccc2s1)c1ccc(F)cc1,100% (inactive),106% (inactive),102% (inactive),109% (inactive),105% (inactive),59.5,297% (inactive),-4.52% (inactive),103% (inactive),3% (inactive),-12.7% (inactive),-2.74% (inactive),4.11% (inactive),101% (inactive),-0.13 (inactive),9% (inactive),-4% (inactive)
CCOc1ncnc2c1[nH]c1ccccc12,99.7% (inactive),98.5% (inactive),104% (inactive),88% (inactive),85.7% (inactive),52.2,354% (inactive),-8.62% (inactive),101% (inactive),4% (inactive),14.8% (inactive),-7.64% (inactive),19.2% (active),98.9% (inactive),0.01 (inactive),8% (inactive),-31.2% (inactive)
O=c1c2[nH]c3ccccc3c2ncn1CCC1=CCCCC1,91.7% (inactive),127% (inactive),103% (inactive),82% (inactive),89.6% (inactive),62.1,149% (inactive),14.2% (inactive),95.4% (inactive),-3% (inactive),-1.85% (inactive),-5.27% (inactive),0.28% (inactive),101% (inactive),0.01 (inactive),13% (inactive),1.64% (inactive)
S=C(c1ccc2c(c1)OCO2)N1CCCCC1,101% (inactive),104% (inactive),104% (inactive),105% (inactive),106% (inactive),62.6,176% (inactive),-9.13% (inactive),91% (inactive),-2% (inactive),-5.76% (inactive),34.2% (inactive),-2.91% (inactive),99.8% (inactive),0.19 (inactive),12% (inactive),-10.4% (inactive)
COc1cc(CNc2nnnn2C)ccc1OCc1ccc(F)cc1Cl,102% (inactive),101% (inactive),98.2% (inactive),92.3% (inactive),97.2% (inactive),66.7,150% (inactive),3.98% (inactive),51.5% (active),-1% (inactive),15.7% (inactive),16.9% (inactive),0.17% (inactive),104% (inactive),0.68 (active),7% (inactive),-5.68% (inactive)
C[C@@H]1CCC[C@H](C)N1NC(=O)c1ccc(Cl)c(S(N)(=O)=O)c1,105% (inactive),106% (inactive),107% (inactive),110% (inactive),113% (inactive),61.3,165% (inactive),4.27% (inactive),91.8% (inactive),-2% (inactive),6.03% (inactive),2.8% (inactive),1.78% (inactive),105% (inactive),0.5 (active),-5% (inactive),-8.96% (inactive)
Cc1ccc(S(=O)(=O)NC(=O)NN2CCCCCC2)cc1,102% (inactive),110% (inactive),100% (inactive),96.6% (inactive),97.5% (inactive),61.4,226% (inactive),29.6% (inactive),92.2% (inactive),4% (inactive),-9.17% (inactive),3.4% (inactive),-0.51% (inactive),99.7% (inactive),-0.04 (inactive),-2% (inactive),14.9% (inactive)
Cn1c(SCC(=O)c2ccccc2)nnc1-c1ccncc1,99% (inactive),103% (inactive),99.6% (inactive),112% (inactive),107% (inactive),61.9,157% (inactive),0.59% (inactive),105% (inactive),6% (inactive),-27.9% (inactive),4.51% (inactive),-4.48% (inactive),99.2% (inactive),-0.04 (inactive),2% (inactive),0.92% (inactive)
C#C[C@]1(O)CC[C@H]2[C@@H]3CCc4cc(OC5CCCC5)ccc4[C@H]3CC[C@@]21C,101% (inactive),104% (inactive),88.6% (inactive),126% (inactive),113% (inactive),62.7,213% (inactive),14.2% (inactive),97.7% (inactive),-1% (inactive),-9.24% (inactive),-1.15% (inactive),6.88% (inactive),105% (inactive),0.38 (inactive),3% (inactive),0% (inactive)
NC(N)=NC(N)=NCCc1ccccc1,101% (inactive),112% (inactive),100% (inactive),94% (inactive),100% (inactive),59.4,210% (inactive),3.7% (inactive),105% (inactive),0% (inactive),-4.33% (inactive),7.19% (inactive),-3.91% (inactive),88.8% (inactive),0.24 (inactive),-4% (inactive),-8.55% (inactive)
O=C(COc1ccc(F)cc1)OCCN1CCOCC1,102% (inactive),95.1% (inactive),112% (inactive),93.3% (inactive),102% (inactive),62.8,246% (inactive),-2.53% (inactive),89.6% (inactive),0% (inactive),-7.72% (inactive),-0.56% (inactive),21.8% (active),96.4% (inactive),-0.1 (inactive),-1% (inactive),-6.6% (inactive)
C/C=C(/C(=C/C)c1ccc(O)cc1)c1ccc(O)cc1,90.4% (inactive),135% (inactive),95.2% (inactive),81.4% (inactive),87.7% (inactive),63.9,170% (inactive),8.4% (inactive),91.4% (inactive),2% (inactive),-4.98% (inactive),13.1% (inactive),-1.75% (inactive),101% (inactive),0.48 (active),4% (inactive),-7.37% (inactive)
CC(=O)CCc1c(C)c2cccc(C)c2[nH]c1=O,104% (inactive),99.6% (inactive),103% (inactive),97.4% (inactive),98.8% (inactive),56.4,269% (inactive),-9.98% (inactive),105% (inactive),1% (inactive),-3.42% (inactive),-3.21% (inactive),-0.84% (inactive),95.5% (inactive),-0.03 (inactive),9% (inactive),-18.4% (inactive)
CCCCOc1ccc(CC(=O)NO)cc1,87.8% (inactive),113% (inactive),106% (inactive),75.9% (inactive),75% (inactive),48.1,214% (inactive),-3.24% (inactive),121% (inactive),-2% (inactive),-26.1% (inactive),3.29% (inactive),1.03% (inactive),104% (inactive),0.09 (inactive),9% (inactive),2.46% (inactive)
COc1ccc(NC(=O)C2CCCN2C(=O)OC(C)(C)C)cc1 (stereo not drawn),102% (inactive),102% (inactive),100% (inactive),92.3% (inactive),99.9% (inactive),69.5,107% (inactive),2.55% (inactive),53.3% (active),0% (inactive),-5.75% (inactive),-4.29% (inactive),-0.27% (inactive),102% (inactive),-0.38 (inactive),8% (inactive),-5.68% (inactive)
O=C(Cc1ccccc1[N+](=O)[O-])NCCCN1CCOCC1,101% (inactive),101% (inactive),96.4% (inactive),107% (inactive),107% (inactive),63.1,426% (inactive),-4.52% (inactive),113% (inactive),1% (inactive),-20% (inactive),-4.04% (inactive),0.45% (inactive),99.9% (inactive),0 (inactive),2% (inactive),-5.97% (inactive)
COc1ccc(N2CCN(C(=S)NCc3ccccc3)CC2)cc1,91.7% (inactive),133% (inactive),101% (inactive),81.4% (inactive),88.2% (inactive),65.5,171% (inactive),0.64% (inactive),82.1% (inactive),2% (inactive),-3.32% (inactive),30.1% (inactive),-3.6% (inactive),108% (inactive),0.16 (inactive),0% (inactive),4.09% (inactive)
Cc1ccc2c(c1)C(C)(C)[C@]1(C)NC(=O)CCN21,94.2% (inactive),109% (inactive),92% (inactive),115% (inactive),105% (inactive),65.2,212% (inactive),-25% (inactive),99.4% (inactive),7% (inactive),29.6% (inactive),-1% (inactive),-1.48% (inactive),98% (inactive),-0.28 (inactive),9% (inactive),2.4% (inactive)
